A selection: hits, their analogues and other compounds. The true share with any hit is near 0.81%.
SARS PLpro yeast-1 = qHTS of Yeast-based Assay for SARS-CoV PLP | S. cerevisiae expressing SARS-CoV PLpro, growth rescue | AID 485353, 2010 | 330,000 compounds, 0.19% hits | Potency, µM (top dose mostly 32.9 µM), for the others: top-dose activity, positive = growth rescue, most hits filed as activators; calls by dose curve; also: potency is read from the fitted curve at half-maximal effect; 0% is about no effect; nearly all actives have a fitted effect of over 55% in size
LmPK inh = qHTS Assay for Inhibitors of Leishmania Mexicana Pyruvate Kinase (LmPK); Q27686; purified LmPK, Kinase-Glo ATP luminescence, 1 h; Potency, µM (series often up to 57.5 µM), for inactives: top-dose activity change, negative = inhibition, actives largely listed as inhibitors; 290,000 compounds, 0.37% hits; AID 1721, 2009; also: potency is read from the fitted curve at half-maximal effect; % is scaled to controls: 0 for no effect and ±100 for the full control effect
Target sequence (Q27686 whole entry, looked up): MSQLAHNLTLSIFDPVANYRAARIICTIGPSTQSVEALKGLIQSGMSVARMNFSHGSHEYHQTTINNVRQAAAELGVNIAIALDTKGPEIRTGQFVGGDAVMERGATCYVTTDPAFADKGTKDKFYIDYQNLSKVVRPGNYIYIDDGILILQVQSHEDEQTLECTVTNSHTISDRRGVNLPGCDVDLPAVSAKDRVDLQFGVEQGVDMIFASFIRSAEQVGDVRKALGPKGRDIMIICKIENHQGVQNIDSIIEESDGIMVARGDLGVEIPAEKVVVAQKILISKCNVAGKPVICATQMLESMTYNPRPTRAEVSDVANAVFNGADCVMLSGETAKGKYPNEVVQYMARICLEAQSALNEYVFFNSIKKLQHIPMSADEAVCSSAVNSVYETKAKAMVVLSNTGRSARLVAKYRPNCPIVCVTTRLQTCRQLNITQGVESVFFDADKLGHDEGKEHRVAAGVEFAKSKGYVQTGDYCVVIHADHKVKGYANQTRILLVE
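qHTS format; LmPK 0.1 nM; substrates PEP 0.5 mM and ADP 0.1 mM. One-hour room-temperature incubation, then coupled luciferase luminescence; 0.5 nM enzyme wells mark activation.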
TbPYK inhibitor = qHTS of Trypanosoma Brucei Inhibitors; pyruvate kinase (Trypanosoma brucei), Q57TT1; TbPYK enzyme, Kinase-Glo Plus ATP luminescence, 45 min; Potency, µM (titrated, usually from 76.8 µM), for inactives: at the highest dose activity, negative = inhibition, usual class: inhibitors; 410,000 compounds, 0.12% hits; AID 624173, 2012; also: potency is read from the fitted curve at half-maximal effect; % is scaled to controls: 0 for no effect and ±100 for the full control effect; nearly all actives have a fitted effect of over 50% in size
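Readout: single end-point luminescence (Kinase-Glo Plus, 10 min). Reaction conditions were TbPYK/substrate plus 130 uM ADP, 45 min at RT, pH 7.2 TEA buffer. No-enzyme wells served as controls, and data were normalized before concentration-response fitting.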
RE007 growth inh = qHTS Assay for Inhibitors of the HIV-1 protein Vpr | S. pombe RE007 Vpr strain, BacTiter-Glo ATP luminescence, 24 h | Potency, µM (titrated, usually from 92.2 µM), inactives show at the top dose activity change, negative = less growth, usual class: inhibitors | 360,000 compounds, 0.21% hits | AID 651644, 2012; active = well fitted falling curve with a large enough effect; inconclusive = small, poorly fitted or top-dose-only effect; inactive = no such curve, though single readings can be large or run the other way; also: potency is read from the fitted curve at half-maximal effect; % is scaled to controls: 0 for no effect and ±100 for the full control effect; nearly all actives have a fitted effect of over 50% in size
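Fission yeast strain RE007, carrying one chromosomally integrated HIV-1 vpr copy, was seeded at OD 0.01 in PMG+AL medium with 23 nL pinned compound. After 24 h at 30 °C and 99% humidity, viability was read by BacTiter-Glo luminescence.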
AMA1 RON2 block = qHTS for Inhibitors of AMA1-RON; Towards Development of Antimalarial Drug Lead: Primary Screen. Potency, µM (doses to about 58.2 µM), inactives show top-dose activity change, negative = inhibition, most hits filed as inhibitors. 360,000 compounds, 0.2% hits. AlphaScreen AMA1-biotinylated RON2 peptide binding. Plasmodium falciparum AMA1 (3D7) - RON2 peptide interaction;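 also: potency is read from the fitted curve at half-maximal effect; 0% = vehicle wells and -100% = peptide control; nearly all actives have a fitted effect of over 45% in size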
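AMA1 (3D7) with his tag at 25 nM final met compounds first, then biotinylated RON2 peptide at 25 nM; detection used donor plus acceptor beads, 10 µg/mL apiece, read by AlphaScreen after 30 min at room temperature.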
SARS PLpro yeast-2 = qHTS of Yeast-based Assay for SARS-CoV PLP: Hit Validation; 1,000 compounds, 19% hits; yeast expressing SARS-CoV PLpro, growth phenotype rescue; calls only; shares compounds with SARS PLpro yeast-1; call rule not given here
* hit, by the source's call; i = inactive; ? = inconclusive; / = no result given; + = active, no number; [ ] = remark or other dose. Unless noted, calls follow the shape of the dose curve; as a rule, active = well fitted curve in the direction sought with a large enough effect; inconclusive = small, poorly fitted or top-dose-only effect, or another doubt; inactive = no such curve, though single readings can be large; an effect the other way counts as inactive or inconclusive.

SMILES	SARS PLpro yeast-1	LmPK inh	TbPYK inhibitor	RE007 growth inh	AMA1 RON2 block	SARS PLpro yeast-2
CC(C)CC(NC(=O)C(COC(C)(C)C)NC(=O)C(Cc1ccc(O)cc1)NC(=O)C(CO)NC(=O)C(Cc1c[nH]c2ccccc12)NC(=O)C(Cc1cnc[nH]1)NC(=O)C1CCC(=O)N1)C(=O)NC(CCCN=C(N)N)C(=O)N1CCCC1C(=O)NNC(N)=O (configuration not stated)	/	/	2%	/	/	/
Cc1c(C(=O)Oc2ccc(F)cc2)sc2ncn(Cc3cccc(F)c3)c(=O)c12	?	0%	4%	-3%	1%	i
CCN(CC)S(=O)(=O)c1ccc(NC(=S)NC(=O)CC(C)C)cc1	/	-2%	-4%	-3%	-3%	i
Cc1ccc(C)c(N2CC(=O)N(c3cc(C)ccc3C)CC2=O)c1	?	-3%	4%	0%	-10%	i
Cc1cc([N+](=O)[O-])nn1Cc1ccc(C(=O)N/N=C/c2ccc(O)cc2O)cc1	3.2µM*	1%	3%	11%	52%	?
COC(=O)Cc1ccc(NC(C)=O)cc1	0%	/	0%	-8%	11%	/
COC(=O)N1C(C2CC2)=Cc2ccccc2C1CC(C)=O (configuration not stated)	/	-5%[11.5 µM]	/	/	/	/
Cc1cccc(Nc2nn3c(=O)c4ccccc4nc3s2)c1	3%	4%	4%	-2%	-4%	/
Cc1cc2c(cc1S(=O)(=O)N1CCN(c3ccc(Cl)cc3)CC1)OCCN2C	0.89µM*	-2%	-8%	0%	?	i
Cc1cccc(NC(=O)c2sc3nc4c(cc3c2N)CN(C(C)C)CC4)c1	/	/	-14%	/	/	/
C(=N\Nc1nc2ccccc2s1)/c1ccc2c(c1)OCO2	1%	-8%	-7%	-1%	3%	/
c1ccc2c(c1)Cn1nnnc1-2	1%	4%	1%	19%	9%	/
Cc1ccc(-c2noc(COc3ccc4c(c3)OCO4)n2)cc1	13µM*	-6%	2%	-5%	-4%	i
Cc1ccc(/C=C/C(=O)NCCc2c[nH]c3ccccc23)o1	-1%	-1%	-22%	7%	-27%	/
Oc1c(C(Nc2cccc(C(F)(F)F)c2)c2ccncc2)ccc2cccnc12 (configuration not stated)	?	2%	117%	-26%	-24%	i
CCN(C(=O)Cn1c(=O)oc2cc(Cl)ccc21)c1cccc(C(F)(F)F)c1	/	/	4%	/	/	/
O=c1c2oc3ccccc3c2n(Cc2cccc(Cl)c2)c(=O)n1Cc1ccco1	/	/	-3%	/	/	/
COc1cc([N+](=O)[O-])cc(/C=N/NC(=O)C(C)Nc2cccc(C)c2)c1O (configuration not stated)	?	5%	-5%	-2%	72%	?
COc1ccc(N(CN2C(=O)c3ccccc3C2=O)C(=O)COc2ccc(Cl)cc2Cl)cc1	13µM*	3%	4%	-6%	-5%	i
CCOC(=O)CC(NC(=O)c1ccco1)c1ccc(OC)cc1 (configuration not stated)	?	-4%	-12%	10%	12%	i
CCOC(=O)C1=Nc2ccccc2/C1=C\c1c(O)n(C)c(=O)n(C)c1=O	0%	-2%	-7%	6%	3%	/
O=C(CCl)Nc1cccc2ncccc12	11µM*	-4%	-3%	-4%	32%	+
COc1ccc2cc(C(=O)N/N=C/c3sc4ccccc4c3O)ccc2c1	5µM*	0%	-15%	-1%	57%	+
COc1cc(NC(C)=O)c2ncccc2c1NC(C)=O	7%	-1%	-12%	12%	-7%	/
O=c1cc(CN(Cc2ccccc2)Cc2ccccc2)c2c(ccc3ccccc32)o1	/	/	0%	10%	16%	/
Cc1ccc(S(=O)(=O)NC(C(=O)Oc2cc3oc(=O)cc(C)c3cc2Cl)C(C)C)cc1 (configuration not stated)	22µM*	1%	-6%	33%	6%	?
O=C(O)/C=C/c1ccc([N+](=O)[O-])o1	3%	7%	-9%	-6%	-6%	/
